Results: ChEMBL document CHEMBL3988442, “University of Dundee, Small-Polar-MMV Screening Library” (2021)
Screen size: about 48,000 compounds; about 13,000 (27%) showed an effect of 50% or more. This is one part of the list.

Tested on: Wolbachia pipientis
Test: Anti-Wolbachia Cell-Based Screen
Assay type: functional
Design: scale not given: in the data most compounds retested in dose-response had high values
Conditions: 5 µM

Structure (SMILES) | Percent Effect
C[S+]([O-])c1ccc(CNc2ccc(F)cc2OC(F)F)cc1 (configuration not stated) | 0.9094%
Cc1ccc2c(c1)C1(CCNCC1)CC2OCC1CC1 (configuration not stated) | 7.08%
Cc1cnc(N2CCC3(CC2)CN(c2ccsc2)C(=O)CO3)nc1.O=C(O)C(F)(F)F | 15.19%
O=C(COc1coc(CN2CCCCC2)cc1=O)Nc1ccc(Cl)cc1 | -2.562%
O=C(O)C(F)(F)F.O=C(O)C(F)(F)F.O=C(O)C(F)(F)F.c1cncc(CN2CC[C@@H]3O[C@H](COCCN4CCCC4)CC[C@@H]32)c1 | 86.61%
O=C(O)C(F)(F)F.O=C(O)C(F)(F)F.O=C(O)C(F)(F)F.c1cnc(N2CCN(C3CCC[C@@H]4CN(CC5CC5)C[C@H]34)CC2)nc1 (some centres not stated) | -9.573%
CC(NCC(=O)NCC(=O)Nc1ccc(F)cc1)c1cccs1 (configuration not stated) | 91.77%
O=C(NCc1nnc2n1CCCCC2)N(Cc1ccccn1)C1CC1 | -22.11%
CCCC(NC(=O)c1cc(C2CC2)[nH]n1)c1nnc2ccccn12 (configuration not stated) | 4.911%
OC(CN1CCN(CC(F)F)CC1)c1ccc(Br)cc1 (configuration not stated) | 2.807%
CN(C)C(=O)CO[C@H]1CN(Cc2ccc(F)cc2)[C@@H]2CCCO[C@H]12.O=C(O)C(F)(F)F | -2.214%
Cc1nc[nH]c1CN1CCn2nc(CN3Cc4ccccc4C3)cc2C1 | 5.533%
O=C(c1cc(C2CCCCC2)no1)N1C[C@H]2C[C@H](O)C[C@H]2C1 | 95.88%
O=C(Cc1ccco1)N1CCC2(CCOCC2COCC2CC2)CC1 (configuration not stated) | -44.1%
O=C(CCn1cncn1)N1C[C@H]2CC[C@@H]1CN(Cc1cccnc1)C2 | 2.407%
CCOc1ccccc1N1CCN(C(=O)NCc2cc[nH]n2)CC1 | 100.3%
Cc1c(-c2ccncc2)n[nH]c1NC(=O)CCOC(C)C | -12.27%
COCCN1CC[C@H]2CN(c3cc(OC)ncn3)C[C@@H]2C1=O.O=C(O)C(F)(F)F | -11.01%
Cc1n[nH]c(C)c1S(=O)(=O)N1CCC(Oc2ccccc2F)CC1 | 121.8%
COc1ccc(CN2CC[C@H]3[C@H](CO[C@H]3CNC(=O)N(C)C)C2)cc1.O=C(O)C(F)(F)F | 1.388%
CC(CNC(=O)c1cccc(C#N)c1)N1CCc2ccccc21 (configuration not stated) | -2.298%
O=C(CCCn1cncn1)N1CCC2(CCCN(CC3CC3)C2=O)C1 (configuration not stated) | 15.06%
CCc1nc(CN(C)CC2CCN(CC(C)O)CC2)no1 (configuration not stated) | -10.69%

Structure (SMILES) | Percent Effect
CCOC(=O)c1coc(N2CCN(Cc3cc(C)cc(C)c3)C(=O)C2)n1 | -24.84%
COc1ccccc1OC1(C(=O)O)CCN(c2cc(C)nc(C)c2)CC1 | -31.32%
CN(Cc1ccc(-n2cccn2)cc1)Cc1ncc[nH]1 | -13.82%
CN(C)C(=O)N1CCOCC2(CCN(c3ncccn3)C2)C1.O=C(O)C(F)(F)F (configuration not stated) | -1.009%
O=C(c1cc[nH]c(=O)c1)N1CCn2c(nnc2-c2ccccc2)C1 | 1.591%
CSc1ccsc1C(=O)NCCNC(=O)C1CC1 | -5.162%
Cc1cc(=O)c(C(=O)N2CCN(C)c3ccccc3C2)c[nH]1 | 106.1%
CC(C)(C)Oc1ccc(NCC(=O)NCc2ccco2)cc1 | 90.6%
Cc1nccc([C@H]2C[C@@H]3CCN(S(C)(=O)=O)C[C@H]3O2)n1 | 116.1%
O=C(COc1ccccc1)N1CCC[C@]2(C[C@@H](OCC3CC3)CO2)C1 | 18.43%
O=C1OCCCN1Cc1nc(-c2ccc(N3CCCCC3)cc2)no1 | -4.946%
O=C(COc1ccc(F)cc1)N1CCO[C@H]2[C@@H](OCC3CC3)CC[C@@H]21 | 107%
CCc1cnc(N2CCC3(CCN(CC)C3=O)CC2)nc1 | -13.53%
Cc1sc(Br)cc1S(=O)(=O)NCCCN.Cl | -10.31%
Cc1nc(CCN)cc(N2CCC(O)(c3ccc(Cl)cc3)CC2)n1 | -10.13%
COc1ccc(C2CCCN2C(=O)c2csc(NC(C)=O)n2)cc1 (configuration not stated) | -0.5039%
CCS(=O)(=O)N1C[C@H](c2nc(C)no2)C[C@H]2OCC[C@H]21 | 131.3%
CS(=O)(=O)N1Cc2ccccc2CC2(CCN(Cc3ccccc3)C2)C1 (configuration not stated) | 126.9%
CCN1CCn2c(-c3cccc(F)c3)cnc2C12CCN(C(C)=O)CC2.O=C(O)C(F)(F)F | 112.1%
Cc1cc(CN(CCO)c2ccc(Br)cc2)on1 | -2.085%
CNC(=O)C(C)(C)N1CCC[C@H]1C(=O)NCC(C)C.Cl | 3.09%
Clc1ccc(CN2CCC(C3CCN(Cc4cccnc4)CC3)C2)cc1 (configuration not stated) | -5.932%
CC(C)(C)C(=O)NCCn1ccc(-c2ccncc2)n1 | -1.821%

Structure (SMILES) | Percent Effect
CC(C)c1nccn1-c1cccc(C2CCN(C)CC2)n1 | 4.105%
CC(C(=O)Nc1cccc(N2CCCCC2)c1)n1cncn1 (configuration not stated) | 4.529%
O=C(C1CC1)N1C[C@@H](F)[C@@H](OCc2nc3cc(F)ccc3[nH]2)C1 | -13.75%
CCc1nc(CN2CCCN(c3nc4ccccc4o3)CC2)no1 | 1.249%
CN1CCc2[nH]cnc2C12CCN(C(=O)c1noc3c1CCCC3)CC2 | 33.96%
CC(C)CCN(C(=O)c1cc2c([nH]c1=O)CCCC2=O)C1CC1 | -4.935%
Cc1cc(C(F)(F)F)cc(=O)n1Cc1nc(C(C)C)no1 | 99.71%
O=C(Cn1ncc(N2CCNCC2)cc1=O)NCCc1ccc(F)cc1 | -10.43%
O=C1CC(NS(=O)(=O)c2ccc(F)c(Cl)c2)CN1 (configuration not stated) | 135.6%
CC(C)n1c(=O)c2sccc2n(CC(=O)Nc2ccccc2)c1=O | 126.1%
CC(NCC1CCS(=O)(=O)CC1)c1cccc(OC(F)F)c1 (configuration not stated) | 6.07%
CC(C)c1nnc2n1CCN(C(=O)c1cc3cc(F)ccc3[nH]1)C2 | 98.88%
O=C(Cc1ccccn1)N1C[C@@H](Oc2cccnc2)[C@H]2OCCC[C@H]21 | 93.72%
COc1cccc(S(=O)(=O)NC(=O)CCC2CCCC2)c1 | 93.05%
CC(C)Cc1noc(CN2CCCC(Cn3cncn3)C2)n1 (configuration not stated) | 3.537%
CN(C)C(=O)C1CN(Cc2ccccn2)CCN(S(C)(=O)=O)C1 (configuration not stated) | 88.48%
Cc1ccsc1CCNC(=O)C1(Oc2cccnc2C)CCNCC1 | 14.81%
CC(NCC1CCN(CCO)CC1)c1ccc(OC(F)(F)F)cc1 (configuration not stated) | 5.514%
CN(Cc1ccon1)C(=O)C1CC(=O)N(Cc2ccncc2)C1 (configuration not stated) | 7.553%
Cc1nc(C)n(C2CCCN(C(=O)CCOC(C)C)C2)n1 (configuration not stated) | 104.7%
O=C(NC1CCCCC1)N1CCC(n2cc(-c3ccccn3)nn2)CC1 | -3.255%
CC(C)CNC(=O)Nc1cccc(CN2CCOC2=O)c1 | -15.82%
CNc1oc(-c2ccc(OC)c(S(=O)(=O)N3CCCCC3)c2)nc1C#N | -6.371%

Structure (SMILES) | Percent Effect
CN(C)C(=O)NC1COC2(CCN(Cc3ccco3)CC2)C1 (configuration not stated) | -11.16%
COc1cc(NC2CCCN(c3ncccn3)C2)cc(OC)c1 (configuration not stated) | 107.2%
Cc1nc(CN2CCCC(NCc3cnn(C)c3)C2)no1 (configuration not stated) | 104.5%
Cc1nccn1-c1cncc(C2CCCN2Cc2cccnc2)n1 (configuration not stated) | 117.3%
Cc1cnc(N2CCC3(CC2)CC3CNC(=O)C2CCC2)nc1.O=C(O)C(F)(F)F (configuration not stated) | -2.894%
CC(NC(=O)COc1ccccc1I)C1CC1 (configuration not stated) | 10.59%
Cc1ccc(NC2CCN(C(=O)c3ccc(Cl)o3)CC2)nn1 | -2.526%
Cn1c(=O)c2sccc2n(Cc2ccccc2)c1=O | -1.761%
Fc1ccccc1CN1CCC(c2n[nH]c(C3CC3)n2)CC1 | -0.8499%
O=C(C1SCCc2sccc21)N1CC(O)C1 (configuration not stated) | -8.874%
CC(Cc1cccc(F)c1)C(=O)NS(=O)(=O)c1cnn(C)c1 (configuration not stated) | -18.57%
Cc1cc(C)nc(CN2CCOC(c3ccc(Cl)cc3)C2)n1 (configuration not stated) | -0.4936%
CN1C(=O)CC[C@@H]2N(C(=O)CCc3cccnc3)CCCC[C@@]21C | 73.04%
Oc1ccccc1CN1C[C@H](O)C[C@H]1c1nc(Cc2ccccc2)no1 | 2.62%
CC(C)(NC(=O)c1cnc(C(C)(C)C)s1)C(N)=O | -3.596%
Cc1cccc(CN2CCC3(CC(C(=O)NCC(C)C)=NO3)C2)c1 (configuration not stated) | 117.4%
Cc1nn(C)c(C)c1NC(=O)CN1CCN(c2nccs2)C(C)C1 (configuration not stated) | 107.6%
Cc1cc(CNCC2CCCN(C(=O)OC(C)(C)C)C2)no1 (configuration not stated) | -1.865%
CCCc1cc(=O)[nH]c2nnc(SCC(=O)NCCc3ccccc3)n12 | 12.93%
CC(CN(C)C)Nc1nc(O)cc(Cc2ccccc2F)n1 (configuration not stated) | 94.63%
O=C(Nc1ccccc1Oc1cccc(F)c1)NC1CCS(=O)(=O)C1 (configuration not stated) | 9.337%
O=C(O)C1(n2ccc(-c3ccco3)n2)CCN(Cc2ccsc2)CC1 | 105.5%
CCn1ncc2c1C(COC)N(C(=O)Cc1cccs1)CC2 (configuration not stated) | 110.7%

Structure (SMILES) | Percent Effect
C[C@@H]1CN(C2(C(=O)N(C)C)Cc3ccccc3C2)C[C@H](C)O1 | 1.411%
CCCc1cc(C(=O)NCCC2=CCCCC2)[nH]n1 | -0.1472%
CN(C)C(=O)CN1C[C@@H]2CC[C@H](C1)N(Cc1ccccc1C#N)C2 | -40.35%
CN(Cc1ccc(F)cc1)Cc1nc(-c2cnccn2)no1 | -0.4176%
COC(=O)c1sccc1S(=O)(=O)N1CCC(Oc2cnccn2)CC1 | 2.794%
Cc1ccsc1CN(CCN(C)C)C(=O)c1ccccc1C#N | -7.458%
CN(c1ccc(C(C)(C)C)cc1)S(=O)(=O)c1cc(C(=O)O)cs1 | -4.452%
O=C(c1ncn2c(C3CCN(CC4CC4)CC3)ccnc12)N1CCCC1 | -17.31%
NC(=O)C1CCN(C(=O)NCc2ccc(-c3ccn[nH]3)cc2)CC1 | 110.5%
CN(C)C(=O)Cc1nc(CN2CCCCC2Cn2cncn2)cs1 (configuration not stated) | -10.91%
Fc1ccccc1CN1C[C@@H](OCc2ccncc2)[C@H]2OCCC[C@H]21.O=C(O)C(F)(F)F.O=C(O)C(F)(F)F | 11.15%
Cc1noc(C)c1CN1CCc2ncnc(-c3ccccc3)c2CC1.O=C(O)C(F)(F)F | 91.91%
CC(NC(=O)NCCc1ccc(Cl)s1)c1ccccn1 (configuration not stated) | 158%
Cc1cccc(C2(CNC(=O)C(C)S(C)(=O)=O)CCCC2)c1 (configuration not stated) | 0.1525%
Cc1ccccc1C(=O)N1CCOC2(CNCCOC2)C1 (configuration not stated) | -17.32%
Cc1occc1CNC(=O)C1(C)CCCN1C(=O)c1ccccc1 (configuration not stated) | -1.558%
NC(=O)CN1CCC(C(=O)NCc2ccc3c(c2)OCCCO3)CC1 | -4.067%
CC(C)(C)NC(=O)C1CSCN1S(=O)(=O)c1ccccc1F (configuration not stated) | -0.6778%
CCCOc1ccc(C(=O)N2C[C@@H](CN3CCCC3)[C@@H](CO)C2)cc1Cl | 0.3871%
CNC(=O)CNC(=O)CC1C(=O)NCCN1Cc1ccccc1C (configuration not stated) | -0.8934%
